Laboratory results reported in ChEMBL document CHEMBL3988442, “University of Dundee, Small-Polar-MMV Screening Library” (2021).
Screen size: about 85,000 compounds; about 440 (0.52%) showed an effect of 50% or more. The list comes from a sample in which strong results are over-represented; it also holds similar structures and randomly drawn compounds.

Assay: In vitro enzyme assay to detect hydrolysis of chlorophenol red-beta-D-[…] directly proportional to the number of Toxoplasma stably expressing beta-galactosidase
Type: functional, organism-based, Toxoplasma gondii
Parameters: scale not given: in the data most compounds retested in dose-response had high values

Row | SMILES | Percent Effect (50 µM) [%] | Percent Effect (10 µM) [%]
1 | OC1CN(Cc2ccc(OCc3ccccn3)cc2)C1 | -10.4 | –
2 | COc1ccc2oc(CNC(C)(CO)CO)cc2c1 | 4.082 | –
3 | NS(=O)(=O)c1cccnc1NC1CCc2ccccc21 (stereo not drawn) | 16.24 | –
4 | COC(=O)c1cnc2[nH]nc(C)c2c1 | 55.45 | –
5 | NCC(=O)Nc1ccccc1 | 0.1294 | –
6 | N#Cc1ccc(NCc2cccc(OCC3CCCO3)c2)nc1 (stereo not drawn) | – | -17.65
7 | CC(C)[C@@H]1CN(C(=O)c2ccc(O)cn2)C[C@H]1N(C)C | -13.98 | –
8 | Oc1cc(C2CCCCN2Cc2cccs2)nc(-c2ccccn2)n1 (stereo not drawn) | – | 91.06
9 | Cc1ccc(CNC(=O)c2cc(NC(=O)C3CC3)n(C)n2)o1 | – | 2.088
10 | CC(C)n1nc2c(cc1=O)CN(c1ncnc3ccsc13)CC2 | – | 9.432
11 | Cc1ocnc1CNC(=O)c1ccon1 | 99.22 | –
12 | NCCc1n[nH]c(=O)n1-c1ccc2c(c1)OCO2 | -0.07643 | –
13 | Cc1nnc2n1N=C(c1ccccc1)CS2 | 84.29 | –
14 | O=C(c1ccccc1-n1cccn1)N1CCSCC1 | 5.631 | –
15 | c1cc(-c2nn3c(CN4CCOCC4)nnc3s2)ccn1 | – | 60.13
16 | CC(C)(C)OC(=O)NCC1CC(C(N)=O)=NO1 (stereo not drawn) | 54.53 | –
17 | CN(C)C(=O)C1OCCc2ccccc21 (stereo not drawn) | -9.561 | –

Row | SMILES | Percent Effect (50 µM) [%] | Percent Effect (10 µM) [%]
18 | C1CC(OC2CCOC2)CCN1 (stereo not drawn) | 3.071 | –
19 | C=C/C=c1\c(=C/C)oc2c(NCc3ccccc3)nc(CC)nc12 | – | 39.81
20 | CCn1cc(S(=O)(=O)NCC2CCN(C3CC3)C2)cn1 (stereo not drawn) | 3.955 | –
21 | CCc1nnc(NC(=O)c2ccc(S(=O)(=O)NC)o2)s1 | -1.635 | –
22 | Cc1nn(C)c2c(=O)n(CC(=O)Nc3cc(Cl)cc(Cl)c3)nnc12 | – | -3.347
23 | NC1CCN(c2ccccc2F)CC1 | -9.36 | –
24 | Cc1cc(=O)cc(C(=O)NCCC(C)n2ccnc2)o1 (stereo not drawn) | 85.97 | –
25 | CCN(CC)Cc1nnnn1-c1ccccc1 | 68.75 | –
26 | CC(C)(O)CCN1CCC(NC(=O)C2CCC2)CC1 | 0.697 | –
27 | NCc1cccc(C(F)(F)F)n1 | 30.32 | –
28 | CNCC(=O)Nc1ccc(C)cc1C(=O)N(C)C | -7.454 | –
29 | Cc1cc2[nH]c(=O)c(=O)[nH]c2cc1S(=O)(=O)NC1CCCCC1 | – | 9.258
30 | CN1CCCCC1CCC(=O)NCCCn1cccn1 (stereo not drawn) | -6.664 | –
31 | Cc1cccc(NS(=O)(=O)c2cc(C(=O)O)oc2C)c1 | – | -16.73
32 | CC(N)C1(N2CCOCC2)CCCC1 (stereo not drawn) | -11.55 | –
33 | OCc1ccccc1CC1CCNCC1 | 2.025 | –
